Anthrax LT inh: qHTS Assay for Anthrax Lethal Toxin Internalization; 0.67% of 70,000 active; Potency, µM (highest dose often 40 µM), hits mostly inhibitors; AID 912, 2007; Cells, anthrax lethal toxin internalization, FRET ratio (460/530); also: nearly all actives have a fitted effect of over 50% in size
SmPrx2 inh: Schistosoma Mansoni Peroxiredoxins (Prx2); Schistosoma mansoni peroxiredoxin 2 (Prx2); S. mansoni Prx2 activity coupled to TGR/GSH (TGR is thioredoxin glutathione reductase), NADPH fluorescence loss, qHTS; Potency, µM; 0.07% of 65,000 active; AID 448, 2006
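Prx2 inhibition was measured as reduced NADPH consumption when electrons flowed from NADPH through TGR and glutathione to Prx2 and H2O2. Plates were read kinetically over 8 min; enzyme reagents were held at 4 deg C during dispensing.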
AmpC nodet inh: Promiscuous and Specific Inhibitors of AmpC Beta-Lactamase (assay without detergent); 1.8% of 71,000 active; AmpC nitrocefin hydrolysis, absorbance 480 nm, no detergent; Potency, µM (titrated, usually from 28.7 µM); P00811
Target sequence (P00811 whole entry, looked up): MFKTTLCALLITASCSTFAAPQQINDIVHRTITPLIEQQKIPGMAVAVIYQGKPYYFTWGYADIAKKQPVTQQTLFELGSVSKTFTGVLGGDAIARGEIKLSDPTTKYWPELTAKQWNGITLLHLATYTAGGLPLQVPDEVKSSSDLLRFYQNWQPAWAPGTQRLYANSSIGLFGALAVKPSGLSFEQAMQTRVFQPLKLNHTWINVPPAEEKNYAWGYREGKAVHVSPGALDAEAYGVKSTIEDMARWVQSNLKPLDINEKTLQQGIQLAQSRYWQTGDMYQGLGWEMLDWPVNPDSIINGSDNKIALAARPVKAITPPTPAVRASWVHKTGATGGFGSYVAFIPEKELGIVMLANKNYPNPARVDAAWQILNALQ
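Enzyme, pH 7.0 phosphate. Compound titrations were pre-incubated with AmpC for 15 min at room temperature before nitrocefin (stock 800 uM) addition; product formation was recorded at 480 nm every 20 s for 4 min.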
AmpC det inh: Promiscuous and Specific Inhibitors of AmpC Beta-Lactamase (assay with detergent); P00811; purified AmpC, nitrocefin hydrolysis with detergent; Potency, µM (top dose mostly 28.7 µM); 0.09% of 71,000 active; AID 584, 2007; active = well fitted curve in the direction sought with a large enough effect; inconclusive = small, poorly fitted or top-dose-only effect
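E. coli AmpC (5.3 nM) in 20 mM phosphate pH 7.0 with 0.01% Triton X-100, preincubated 15 min RT with compound; nitrocefin (2 uL of 800 uM stock) hydrolysis followed by 480 nm absorbance every 20 s over 4 min.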
A number is an active result; i = inactive; ? = inconclusive; nt = no result shown; ! = a repeat was not active; [ ] = dose if it differs, or a comment. Rows were chosen to be rich in hits. Some 2.6% of all compounds tested hit in one or more screens of this group. Unless noted, calls follow the shape of the full dose curve.

SMILES	Anthrax LT inh	SmPrx2 inh	AmpC nodet inh	AmpC det inh
COc1ccc(-c2cc(C(=O)NCc3cccs3)no2)cc1OC	i	nt	i	i
Cc1cc(C)c2c(=O)n(CC(=O)N3CCC(N4CCCCC4)CC3)sc2n1	3.2µM	i	i	i
CC(=O)Nc1ccc(S(=O)(=O)Nc2cccc(-c3nc4cc(C)ccc4o3)c2)cc1	13µM	i	i	i
NCc1ccccc1CC(=O)N[C@@H]1C(=O)N2C(C(=O)O)=C(CSc3nnnn3CC(=O)O)CS[C@@H]12	i[3.58 µM]	i	i	i
C[C@@H]1[C@H]2C=C[C@@H]1[C@@H](c1c3ccc(=O)c(O)c-3oc3c(O)c(O)ccc13)[C@@H]2C(=O)O	?	i	2.5µM	2µM
CCOc1ccc2nc(NC(=O)COC)sc2c1	i	i	i	i
COc1ccccc1NC(=O)NCCN1C(=O)C2C3C=CC(C3)C2C1=O (stereo not given)	i	i	3.98µM[single pt active]	i
Cc1nc2ccccc2cc1C[N+]12CN3CN(CN(C3)C1)C2	i[8 µM]	i	i[5.75 µM]	i[5.75 µM]
CCCCn1c(NCCO)nc2ccccc21	i	i	3.2µM[single pt active]	i
CC1CCN(S(=O)(=O)c2ccc3c(c2)oc(=O)n3CC(=O)NCc2ccc3c(c2)OCO3)CC1	?	i	3.98µM	i
C[C@@H]1CN(CCCn2c3ccccc3c3ccccc32)C[C@H](C)N1	31.6µM	i	i	i
Cc1ccsc1/C=C\C1=NCCCN1C	i[3.58 µM]	i	i	i
O=C(Oc1ccccc1)N1CCC2(CC1)CCN(c1ccccc1)CC2	i	i	i	i
CNc1nc(-c2cccc(NS(C)(=O)=O)c2)nc2ccccc12	i	i	i	i
CCCc1nnc(NC(=O)NCCN2C(=O)C3C4C=CC(C4)C3C2=O)s1 (stereo not given)	i	i	4µM[single pt active]	i
O=C(Cn1c(NCCCO)nc2ccccc21)c1cccs1	i	i	3.2µM[single pt active]	i
COc1ccccc1NC(=O)C1=C(C)Nc2ncnn2C1c1cccs1 (stereo not given)	?	i	i	i
COc1ccc(C(=O)N2CCC3(CCN(Cc4ccccc4)CC3)CC2)cc1	i	i	i	i
Cc1ccc(NC(=O)NCCCN2CCOCC2)cc1	i	i	i	i
CCOC(=O)OCC1OC(C#CC(C)(C)C)C=CC1OC(=O)OCC (stereo not given)	i[8 µM]	nt	nt	nt
CCn1c2ccccc2c2cc(NC(=O)C3CCN(S(=O)(=O)c4cccs4)CC3)ccc21	i	i	12.6µM	i
COc1ccc(OCc2nnc3n2N=C(c2ccc(Br)cc2)CS3)cc1	?	i	4µM[single pt active]	i
CCc1ccc(C2C(C#N)=C(N)SC(N)=C2C#N)s1	10µM	i	i	i
C=CCn1c(COc2ccccc2)nnc1SCc1ccc(C#N)cc1	nt	i	i	i
NCC[C@H](N)C(=O)O	i[8 µM]	i	i[5.75 µM]	i[5.75 µM]
SMILES	Anthrax LT inh	SmPrx2 inh	AmpC nodet inh	AmpC det inh
Clc1ccccc1CNCC1CCC(CNCc2ccccc2Cl)CC1 (stereo not given)	3.98µM	i	i	i
C[C@@]12CC[C@H](O)C[C@@H]1CC[C@H]1[C@H]2C[C@@H](O)[C@]2(C)[C@@H](C3=CC(=O)OC3)CC[C@@]12O	?	i	i	i
CCc1ccc(-n2c(O)cnc2Nc2nc(C)cc(C)n2)cc1	i	i	4µM[single pt active]	i
O=C(Cn1ncc2c(=O)oc3ccccc3c21)NCCC1=CCCCC1	i	i	i	i
CC1CCN(C(=O)Cn2c(=O)oc3ccccc32)CC1	i	i	i	i
CN(C)c1ccc(-c2ccc3ncnc(NC4CC4)c3c2)cc1	?	i	i	i
Clc1ccc(OCc2nn3c(C4CCCCC4)nnc3s2)c(Cl)c1	i	i	i	i
C[N+]1(C)CCc2cc3c(cc2[C@@H]1[C@@H]1OC(=O)c2c1ccc1c2OCO1)OCO3	i	i	i	i
CC(C)(C)OC(=O)[C@H]([C@@H]1N[C@@H](C(=O)O)C(C)(C)S1)N1C(=O)c2ccccc2C1=O	?	i	i[5.75 µM]	i[5.75 µM]
O=C(Nc1ccc(N2C(=O)C3C4C=CC(C4)C3C2=O)cc1)Nc1nncs1 (stereo not given)	i	i	4µM[single pt active]	i
COc1ccccc1S(=O)(=O)Cc1ccc(C(=O)NCCN2CCCC2)o1	i	i	i	i
COc1ccc(Cc2nnc(NC(=O)Cc3cccs3)s2)cc1OC	i	i	13µM	i
CC[N+](CC)(CC)CCOc1cccc(OCC[N+](CC)(CC)CC)c1OCC[N+](CC)(CC)CC	i[3.58 µM]	?	13µM!	i
CCOC(=O)/C(C(C)=O)=C1\OC(=O)c2ccccc21	i	i	13µM	7.9µM
CC1CCN(C(=O)CN2C(=O)C(=O)c3ccccc32)CC1	i	i	4µM[single pt active]	i
COc1cccc2c1C(=O)c1c(O)c3c(c(O)c1C2=O)C[C@@](O)(C(C)=O)C[C@@H]3O[C@H]1C[C@H](N)[C@H](O)[C@H](C)O1	16µM	i	i	i
COC(=O)c1ccc(-c2nc(-c3cccs3)no2)cc1	i	i	3.98µM[single pt active]	i
